CYP2C19 act: increases human CYP2C19 enzyme activity; AID 1025; recombinant CYP2C19, luciferin-H EGE luminescence; stronger effect = higher value; 0 = fully inhibited enzyme, 1 = untreated enzyme; activation factor at 5 µM; P33261; 96,000 tested, under 10 active;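 active = activation factor of at least 2 at 5 µM in the primary screen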
Target sequence (P33261 whole entry, looked up): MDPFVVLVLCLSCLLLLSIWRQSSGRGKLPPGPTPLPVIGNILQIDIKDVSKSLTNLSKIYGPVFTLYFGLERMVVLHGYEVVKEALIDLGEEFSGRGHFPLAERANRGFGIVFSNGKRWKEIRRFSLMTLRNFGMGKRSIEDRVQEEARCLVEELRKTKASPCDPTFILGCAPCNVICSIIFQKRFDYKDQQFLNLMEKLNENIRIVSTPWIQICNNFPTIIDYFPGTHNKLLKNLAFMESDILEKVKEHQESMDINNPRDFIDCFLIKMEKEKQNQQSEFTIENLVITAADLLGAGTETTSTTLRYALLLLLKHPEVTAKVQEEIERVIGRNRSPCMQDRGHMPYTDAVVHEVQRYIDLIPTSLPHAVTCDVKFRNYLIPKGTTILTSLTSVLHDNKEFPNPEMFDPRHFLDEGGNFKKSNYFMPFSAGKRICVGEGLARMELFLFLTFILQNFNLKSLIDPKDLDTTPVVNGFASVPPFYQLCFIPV
CYP2C9 inh: inhibitors of human CYP2C9. inhibition, % at 5 µM. CYP2C9 Supersomes, luciferin-H conversion, luminescence. hit rate 20% among 96,000. P11712;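 active = blocking of liver enzyme CYP2C9 beyond about 50% at 5 µM, limit read from the data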
CYP2C9 act: increases human cytochrome P450 2C9 activity | P11712 | recombinant CYP2C9, luciferin-H conversion, luminescence; stronger effect = higher value; factor 1 = untreated enzyme, 0 = blocked | activation factor at 5 µM | hit rate 1.4% among 96,000 | AID 1024;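 active = activation factor of 2 or more for CYP2C9 at a 5 µM dose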
CYP2C19 inhib: human CYP2C19 inhibition. hit rate 21% among 96,000. inhibition, % at 5 µM. P33261. CYP2C19 Supersomes, luciferin-H EGE luminescence, 30 min;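 active = CYP2C19 inhibition above a set limit at 5 µM in the primary screen, cut at about 50% in these data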
sEH inh: soluble epoxide hydrolase (human) inhibition; P34913; recombinant human sEH enzymatic activity assay; inhibition, % at 2 µM; hit rate 0.34% among 91,000; AID 707; in the data active = inhibition above about 80%
sEH act: soluble epoxide hydrolase (human) activation; purified human sEH enzymatic activity, activator screen; P34913; activation, % at 2 µM; AID 717; hit rate 0.04% among 91,000; in the data active = activation above about 37%
Hits are given with their value; n = inactive; x = not tested or not shown; ! = repeats disagree. Rows were chosen to be rich in hits. Some 27% of all compounds tested hit in one or more screens of this group.

SMILES | CYP2C19 act | CYP2C9 inh | CYP2C9 act | CYP2C19 inhib | sEH inh | sEH act
O=C(NC1CCCc2ccccc21)C1CCN(S(=O)(=O)c2cccc3nsnc23)CC1 (stereo not drawn) | n | n | n | n | n | n
Cc1ccc(C(=O)Nc2ccc3c(c2)ncn3C)cc1 | n | n | n | n | n | n
CC1CC(NS(=O)(=O)c2cccs2)CC(C)(C)C1 (stereo not drawn) | n | n | n | 53 | n | n
O=C(N/N=C/c1ccc(F)cc1)c1ccc(Br)cc1 | n | n | n | n | n | n
c1ccc2c(c1)oc1c(NCCN3CCOCC3)ncnc12 | n | n | n | n | n | n
O=C(/C=C/c1ccco1)NC(=S)Nc1cccc(-c2nc3ccccc3o2)c1 | n | n | n | n | n | n
COc1ccc(NC(=O)CSC2CC(=O)N(c3ccc4c(c3)OCCO4)C2=O)cc1 (stereo not drawn) | n | n | n | n | x | x
COCCCn1c(SCC(=O)OC2CCCCC2)nnc1-c1cccs1 | n | n | n | 85 | n | n
CC(C)n1c(NCc2cc(Cl)ccc2O)nc2ccccc21 | n | n | n | n | n | n
CCn1c(SCC(=O)N2c3ccccc3Sc3ccc(Cl)cc32)nc2c1c(=O)n(C)c(=O)n2C | x | x | x | x | n | n
CC1CCN(C(=O)C2(NC(=O)Nc3cccc(F)c3)CCCCC2)CC1 | x | x | x | x | n | n
CCOc1ccccc1OCCn1ncc2ccc(OC)c(OC)c2c1=O | n | n | n | 58 | n | n
CCOC(=O)C1CCCN(C(=O)Cc2c(F)cccc2Cl)C1 (stereo not drawn) | n | n | n | 67 | n | n
CC(=O)c1c(C)cc(C)c(CSc2nc(C)cc(=O)[nH]2)c1C | n | n | n | n | x | x
c1ccc(C2COC(c3cccs3)=N2)cc1 (stereo not drawn) | n | n | n | 62 | n | n
COc1ccc(C(=O)Nc2cc(C(=O)NCCc3ccccc3)ccc2Cl)cc1 | n | 82.9 | n | 57.3 | n | n
Cc1ccccc1-n1ncc2c([N+](=O)[O-])cc([N+](=O)[O-])cc21 | x | x | x | x | n | n
O=C(C/C=N/OCc1ccccc1F)c1cnc(-c2ccc(Cl)cc2)s1 | n | n | n | 95.9 | n | n
O=C(/C=C/c1ccccc1Cl)NCc1ccco1 | n | n | 2.3 | n | n | n
O=C(NCCc1ccccc1)C1CCCN(S(=O)(=O)c2cnc[nH]2)C1 (stereo not drawn) | n | 59 | n | 85 | x | x
Cc1csc(NC(=O)CSc2nnc(C)n2Cc2ccco2)n1 | n | n | n | n | n | n
O=C(CS(=O)CC(=O)N(CC(=O)NC1CCCC1)c1ccc2c(c1)OCCO2)Nc1ccc(F)cc1 (stereo not drawn) | n | n | n | n | n | n
COc1ccc(S(=O)(=O)N(C)CC(=O)NC2CC2)cc1 | n | n | 2.5 | n | n | n
COc1ccc(OCCNS(=O)(=O)c2ccc3oc4ccccc4c3c2)cc1 | n | n | n | n | n | n
CCCCC(=O)Nc1ccc(NC(=O)c2ccccc2OC)cn1 | n | n | 3.5 | 78 | n | n
SMILES | CYP2C19 act | CYP2C9 inh | CYP2C9 act | CYP2C19 inhib | sEH inh | sEH act
CCS(=O)(=O)Nc1c(C)n(C)n(-c2ccccc2)c1=O | n | n | n | n | n | n
CCCCn1ccnc1C(=O)c1cccc(S(=O)(=O)N2CC(C)CC(C)C2)c1 (stereo not drawn) | n | 90 | n | 79 | n | n
NC(=O)c1cccc2c(=O)oc3ccccc3c12 | n | n | n | n | n | n
O=C(c1cccc(-n2cnnn2)c1)N1CC=C(c2ccccc2)CC1 | n | n | n | n | n | n
O=[N+]([O-])c1cc(-c2cnc3ccccc3n2)ccc1Oc1ccc(F)cc1 | n | n | n | n | n | n
O=C(C1CCCN(S(=O)(=O)c2ccc(Cl)cc2)C1)N(Cc1cccs1)C1CC1 (stereo not drawn) | n | n | n | 69 | x | x
CCC(CC)c1nnc(NC(=O)Oc2ccccc2)s1 | n | 56.4 | n | n | n | n
O=S(=O)(NCCSCc1c(Cl)cccc1Cl)c1ccc2c(c1)OCCO2 | x | x | x | x | n | n
C/C(Sc1nnc(Cc2ccccc2)o1)=C(/O)c1ccccc1 | n | 68 | n | 61 | n | n
C=CCn1c(=O)/c(=C2/SC(C)=C(C)N2CC)s/c1=C1/C(=O)N(CC)C(=S)N1c1ccccc1 | n | n | n | n | n | n
CC(=O)c1cccc(NC(=O)C2CCN(S(=O)(=O)c3c(C)n[nH]c3C)CC2)c1 | n | n | n | 71 | n | n
COc1ccc(S(=O)(=O)n2nc(OC(=O)c3ccccc3)cc2N)cc1 | n | n | n | n | n | n
Cc1nc(N(C)Cc2ccccc2)c2nnn(Cc3ccccc3)c2n1 | n | 98 | n | 100 | n | n
O=C(CCSc1nc(-c2ccco2)cc(C(F)(F)F)n1)NCC1CCCO1 (stereo not drawn) | n | n | n | 67 | n | n
Cc1cc(C)c2[nH]c(=O)c(CN(CC3CCCO3)S(=O)(=O)c3ccc4c(c3)OCCO4)cc2c1 (stereo not drawn) | n | 92.1 | n | 77.7 | n | n
NC(=O)c1cccc(S(=O)(=O)N2CC(c3ccccc3)CC2=O)c1 (stereo not drawn) | n | n | 2.2 | 56 | n | n
CCSC1=C(C#N)C(c2ccc3c(c2)OCO3)C2=C(CCCC2=O)N1 (stereo not drawn) | n | 67 | n | 85 | n | n
CC1=CCC2C(=O)N(c3ccc(C)c(Br)c3)C(=O)C2C1 (stereo not drawn) | n | n | n | n | n | n
CCSc1nnc(NC(=O)COc2cccc3ccccc23)s1 | n | 56.9 | n | n | n | n
C=C(C)COc1ccc(-c2nc(N)ncc2-c2ccc(OC)cc2)c(O)c1 | n | 52.4 | n | n | n | n
CCOc1ccc(N2C(=O)CC(NCc3ccc(F)cc3)C2=O)cc1 (stereo not drawn) | n | n | n | n | n | n
Cc1cccc(OCc2nc(-c3nonc3N)no2)c1C | n | n | n | 66 | x | x
CCC(Sc1nnnn1-c1ccccc1)C(=O)NC(C)c1ccccc1 (stereo not drawn) | n | n | n | 74 | n | n
Cc1nn(C)c(C)c1S(=O)(=O)N1CCCC(C(=O)NCC2COc3ccccc3O2)C1 (stereo not drawn) | n | n | n | n | n | n
Nc1cc2c(cc1C(=O)c1ccc(Cl)cc1)OCCO2 | n | 70 | n | 61 | n | n
CCOC(=O)C1CCCN(C(=O)CCc2ccccc2)C1 (stereo not drawn) | n | n | n | n | n | n
CC(C)n1c(NCc2nc3ccccc3n2C)nc2ccccc21 | n | 53.8 | n | 84.3 | n | n
COC(=O)C1=C(C)NC2=C(C(=O)CCC2)C1c1cccc(C)n1 (stereo not drawn) | n | n | n | n | x | x
COCC(=O)N(C)C1(c2nnnn2CCOC(=O)Nc2cccc3ccccc23)CCCC1 | n | n | n | n | n | n
O=C(Nc1nnc(-c2ccccc2)o1)Nc1ccccc1Cl | n | n | n | 56 | x | x

Screening results from PubChem BioAssay.
